Experimental data: PubChem BioAssay (EPA / NIEHS)
“And” between values parts separate entries of the source, which are not always exact repeats. Equal entries are not always repeated. More than one record can exist for a structure, and the calls need not agree. The source made the active and inactive calls. Rule for the calls: active = hit-call score of the fitted dose curve at least 0.9, where 1 is the maximum; inactive = score below 0.9.

Assays:
[1] = ATG_GLI_CIS: Attagene CIS-FACTORIAL HepG2 Assay for human Zinc Finger Protein GLI1 (AID 2282945); settings: HepG2, Attagene cis-factorial reporter mRNA, GLI element; actives raise or lower the signal
Outline: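 HepG2 cells transiently transfected with cis-promoter multiplexed reporter units report endogenous transcription factor activity. After 24 h chemical exposure, reporter mRNA was quantified by RT-PCR, 6-FAM labelling, HpaI digestion and capillary electrophoresis, with bidirectional fitting against DMSO.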

[2] = target: Bile acid receptor (Homo sapiens) (UniProt Q96RI1); test: ATG_IR1_CIS: Attagene CIS-FACTORIAL HepG2 Assay for human Nuclear Receptor Subfamily 1 Group H Member 4 (NR1H4), IR1 submotif (AID 2282946); settings: IR1 reporter transcription, actives raise or lower the signal
Chain of Bile acid receptor (Homo sapiens) (Q96RI1 whole entry, looked up): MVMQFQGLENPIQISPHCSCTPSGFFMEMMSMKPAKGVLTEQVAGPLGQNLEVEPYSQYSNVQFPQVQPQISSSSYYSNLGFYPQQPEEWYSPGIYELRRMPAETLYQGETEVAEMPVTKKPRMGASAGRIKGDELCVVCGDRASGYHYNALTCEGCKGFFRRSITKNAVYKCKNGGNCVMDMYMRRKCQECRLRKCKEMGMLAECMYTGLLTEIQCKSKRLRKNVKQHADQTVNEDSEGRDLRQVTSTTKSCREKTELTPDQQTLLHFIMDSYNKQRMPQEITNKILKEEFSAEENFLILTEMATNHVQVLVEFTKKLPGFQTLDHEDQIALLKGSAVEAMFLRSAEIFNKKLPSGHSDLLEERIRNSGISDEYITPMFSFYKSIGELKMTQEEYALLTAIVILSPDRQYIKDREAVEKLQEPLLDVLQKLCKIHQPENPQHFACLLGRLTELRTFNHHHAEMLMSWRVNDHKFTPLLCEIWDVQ
Outline: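 Transient MRTU transfection, HepG2; 24 h dosing; RNA → RT-PCR → 6-FAM primer extension → HpaI digest → capillary electrophoresis fluorescence. Gain/loss of signal fitted relative to DMSO.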

[3] = ATG_GRE_CIS: Attagene CIS-FACTORIAL HepG2 Assay for human Glucocorticoid Response Elements (GRE) (AID 2282947); settings: HepG2 GRE cis-reporter, Attagene multiplex mRNA; actives raise or lower the signal
Outline: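 Following 24 h chemical exposure of transiently transfected HepG2 cells, total RNA was reverse-transcribed and reporter cDNA amplified, fluorescently labelled and sized by capillary electrophoresis. Signal gain or loss was fitted relative to DMSO vehicle.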

[4] = ATG_ISRE_CIS: Attagene CIS-FACTORIAL HepG2 Assay for human Interferon Regulatory Factor 1 (IRF1) binding to an Interferon-Stimulated Response Element (ISRE) (AID 2282948); settings: HepG2 ISRE cis-reporter (Attagene), mRNA transcription readout; actives raise or lower the signal
Outline: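 Transiently transfected HepG2 cells carrying cis-element reporter units, dosed 24 hours. Reporter mRNA quantified by RT-PCR, fluorescent primer extension, HpaI digestion and capillary electrophoresis. Bidirectional fitting relative to DMSO.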

[5] = ATG_M_32_CIS: Attagene CIS-FACTORIAL HepG2 Assay for M32 Transcription Factor (Internal Marker) (AID 2282949); settings: HepG2 Attagene cis-factorial M32 reporter, mRNA; actives raise or lower the signal;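 note: background control marker of the multiplexed CIS panel rather than a real target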
Outline: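 HepG2 cells transiently transfected with multiplexed cis-regulated reporter units, dosed 24 h. Reporter mRNA quantified by RT-PCR, 6-FAM labelling, HpaI digestion and capillary electrophoresis; bidirectional fit vs DMSO.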

[6] = ATG_M_06_CIS: Attagene CIS-FACTORIAL HepG2 Assay for M06 Transcription Factor (Internal Marker) (AID 2282950); settings: HepG2 Attagene CIS-FACTORIAL M06 internal marker reporter; actives raise or lower the signal
Outline: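 HepG2 cells transiently transfected with cis-regulated multiple reporter transcription units were exposed to chemical for 24 h; reporter mRNA was quantified by RT-PCR, 6-FAM primer labelling, HpaI digestion and capillary electrophoresis, fitted bidirectionally against DMSO.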

[7] = target: Hypoxia-inducible factor 1-alpha (Homo sapiens) (UniProt Q16665); test: ATG_HIF1a_CIS: Attagene CIS-FACTORIAL HepG2 Assay for human Hypoxia Inducible Factor 1 (HIF1A) (AID 2282951); settings: HepG2 Attagene cis-factorial HIF1a reporter transcription; actives raise or lower the signal
Chain of Hypoxia-inducible factor 1-alpha (Homo sapiens) (Q16665 whole entry, looked up): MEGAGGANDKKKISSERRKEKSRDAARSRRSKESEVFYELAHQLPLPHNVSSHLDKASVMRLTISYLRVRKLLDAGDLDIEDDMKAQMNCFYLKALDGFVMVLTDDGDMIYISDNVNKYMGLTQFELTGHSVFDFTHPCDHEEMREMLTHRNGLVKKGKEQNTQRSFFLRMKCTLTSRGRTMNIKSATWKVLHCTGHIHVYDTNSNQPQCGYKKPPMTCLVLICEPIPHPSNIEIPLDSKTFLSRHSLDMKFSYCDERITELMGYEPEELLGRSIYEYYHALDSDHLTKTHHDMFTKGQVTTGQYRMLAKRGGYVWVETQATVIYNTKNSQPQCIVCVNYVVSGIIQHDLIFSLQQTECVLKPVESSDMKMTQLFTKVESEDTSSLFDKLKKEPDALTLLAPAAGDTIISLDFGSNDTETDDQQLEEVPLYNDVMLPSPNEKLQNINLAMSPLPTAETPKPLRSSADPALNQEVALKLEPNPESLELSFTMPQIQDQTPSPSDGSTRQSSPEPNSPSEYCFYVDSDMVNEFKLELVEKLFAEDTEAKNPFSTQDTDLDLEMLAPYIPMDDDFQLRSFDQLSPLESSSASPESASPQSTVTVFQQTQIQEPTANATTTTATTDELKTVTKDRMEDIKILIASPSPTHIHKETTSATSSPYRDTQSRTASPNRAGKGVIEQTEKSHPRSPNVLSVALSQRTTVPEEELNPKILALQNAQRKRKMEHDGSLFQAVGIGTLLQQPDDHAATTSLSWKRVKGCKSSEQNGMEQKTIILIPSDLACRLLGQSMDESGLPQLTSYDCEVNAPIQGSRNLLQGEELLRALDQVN
Outline: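 Activity is fitted in both directions relative to DMSO. Reporter transcripts are read by RT-PCR, fluorescent primer extension and capillary electrophoresis after 24 h chemical treatment. The cells are HepG2 carrying transiently transfected cis-element-driven reporter units responding to endogenous factors.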

[8] = target: Hepatocyte nuclear factor 6 (Homo sapiens) (UniProt Q9UBC0); test: ATG_HNF6_CIS: Attagene CIS-FACTORIAL HepG2 Assay for human Hepatocyte Nuclear Factor 6 (HNF6) (AID 2282952); settings: HepG2 Attagene cis-factorial HNF6 reporter transcription; actives raise or lower the signal
Chain of Hepatocyte nuclear factor 6 (Homo sapiens) (Q9UBC0 whole entry, looked up): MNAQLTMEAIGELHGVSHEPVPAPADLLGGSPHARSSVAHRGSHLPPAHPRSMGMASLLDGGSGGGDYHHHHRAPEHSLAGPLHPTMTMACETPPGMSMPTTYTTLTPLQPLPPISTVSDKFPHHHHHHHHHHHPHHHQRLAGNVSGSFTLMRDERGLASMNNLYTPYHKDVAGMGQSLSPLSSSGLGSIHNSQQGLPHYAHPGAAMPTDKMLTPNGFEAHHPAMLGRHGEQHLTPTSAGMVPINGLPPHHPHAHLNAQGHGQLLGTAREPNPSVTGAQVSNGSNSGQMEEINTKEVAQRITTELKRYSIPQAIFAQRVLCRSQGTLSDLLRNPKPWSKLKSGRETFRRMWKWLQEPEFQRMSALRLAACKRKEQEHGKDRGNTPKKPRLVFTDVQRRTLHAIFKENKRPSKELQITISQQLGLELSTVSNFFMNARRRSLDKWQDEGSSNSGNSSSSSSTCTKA
Outline: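 Multiplexed mRNA reporter assay in transfected HepG2; 24 h dosing; RT-PCR plus capillary electrophoresis fluorescence; DMSO-referenced bidirectional curve fitting.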

[9] = ATG_MRE_CIS: Attagene CIS-FACTORIAL HepG2 Assay for human Metal Responsive Element (MRE) (AID 2282954); settings: HepG2 MRE cis-reporter transcription, Attagene multiplex; actives raise or lower the signal
Outline: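 Step one: transfect HepG2 with cis-regulated reporter units. Step two: dose 24 h. Step three: isolate RNA, RT-PCR, 6-FAM label, HpaI digest, capillary electrophoresis. Fit bidirectionally to DMSO.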

[10] = target: Heat shock factor protein 1 (Homo sapiens) (UniProt Q00613); test: ATG_HSE_CIS: Attagene CIS-FACTORIAL HepG2 Assay for human Heat Shock Transcription Factor 1 (HSE) (AID 2282953); settings: HepG2 HSE cis-reporter, Attagene RNA transcription; actives raise or lower the signal
Chain of Heat shock factor protein 1 (Homo sapiens) (Q00613 whole entry, looked up): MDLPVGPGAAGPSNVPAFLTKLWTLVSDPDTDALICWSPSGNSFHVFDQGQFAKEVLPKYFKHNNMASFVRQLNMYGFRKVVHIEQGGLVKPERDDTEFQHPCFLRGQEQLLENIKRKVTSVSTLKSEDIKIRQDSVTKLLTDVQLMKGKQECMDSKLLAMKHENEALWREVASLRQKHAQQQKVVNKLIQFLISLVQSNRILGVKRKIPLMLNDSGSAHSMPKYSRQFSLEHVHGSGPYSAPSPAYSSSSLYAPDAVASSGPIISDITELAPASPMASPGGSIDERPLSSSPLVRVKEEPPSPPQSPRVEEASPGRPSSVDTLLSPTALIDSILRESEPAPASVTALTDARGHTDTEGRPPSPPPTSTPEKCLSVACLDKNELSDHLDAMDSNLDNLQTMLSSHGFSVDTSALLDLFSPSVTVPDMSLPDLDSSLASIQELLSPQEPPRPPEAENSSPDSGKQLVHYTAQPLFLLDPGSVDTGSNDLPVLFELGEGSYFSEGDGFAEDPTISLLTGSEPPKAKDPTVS
Outline: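 HepG2 cells transiently transfected with multiple reporter transcription units under cis-regulatory promoter control, measuring endogenous transcription factor activity. After 24 h chemical exposure, reporter mRNA quantified by RT-PCR, fluorescent labelling, HpaI digestion and capillary electrophoresis; bidirectional fit versus DMSO.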

Measured: AC50

CCCCC(CC)COC(=O)c1ccccc1C(=O)OCC(CC)CCCC (stereo unspecified)
not listed: [10]
inactive: all other assays above

CC1=C(C(=O)Nc2ccccc2)SCCO1
inactive: all assays above

COC(=O)c1ccccc1C(=O)OC
not listed: [7]
inactive: all other assays above

CCc1nn(C)c(C(=O)NCc2ccc(C(C)(C)C)cc2)c1Cl
active: [9] 2.3 µM
inactive: all other assays above

CCCCNC(=O)n1c(NC(=O)OC)nc2ccccc21
not listed: [7]
inactive: all other assays above

Oc1ccccc1-c1ccccc1
active: [1] 23 µM | [4] 68.5 µM | [10] 189 µM | [9] 65.7 µM
inactive: [1] | [4] | [5] | [6] | [7] | [8] | [10] | [9]

N#Cc1cc(Br)c(O)c(Br)c1
active: [9] 39.9 µM
not listed: [7]
inactive: all other assays above

C=CC1(C)OC(=O)N(c2cc(Cl)cc(Cl)c2)C1=O (stereo unspecified)
inactive: all assays above

C#CCOS(=O)OC1CCCCC1Oc1ccc(C(C)(C)C)cc1 (stereo unspecified)
active: [7] 2.4 µM | [9] 2.4 µM
inactive: all other assays above

COc1nc(NC(C)C)nc(NC(C)C)n1
not listed: [7]
inactive: all other assays above

CNC(=O)ON=CC(C)(C)SC
inactive: [1] | [2] | [3] | [4] | [5] | [6] | [7] | [8] | [9]
active: [4] 167 µM

O=C(O)COc1nc(Cl)c(Cl)cc1Cl
not listed: [7]
inactive: all other assays above

CN(C)C(=S)SSC(=S)N(C)C
not listed: [7]
inactive: all other assays above

CCCN(CCC)c1c([N+](=O)[O-])cc(S(N)(=O)=O)cc1[N+](=O)[O-]
inactive: all assays above

COC(=O)C(C)Oc1ccc(Oc2ccc(Cl)cc2Cl)cc1 (stereo unspecified)
active: [2] 76.5 µM
inactive: [1] | [2] | [3] | [4] | [5] | [6] | [7] | [8] | [10] | [9]

COP(=S)(OC)Oc1nc(Cl)c(Cl)cc1Cl
active: [1] 64.9 µM
not listed: [7]
inactive: all other assays above

COC(=O)C=C(C)OP(=O)(OC)OC
not listed: [7]
inactive: all other assays above

N#Cc1nn(-c2c(Cl)cc(C(F)(F)F)cc2Cl)c(N)c1S(=O)C(F)(F)F (stereo unspecified)
inactive: [1] | [2] | [3] | [4] | [5] | [6] | [8] | [9]
active: [3] 29 µM | [8] 44.7 µM | [9] 38.8 µM

CCOP(=S)(OCC)SCn1c(=O)oc2cc(Cl)ccc21
active: [10] 78.7 µM | [9] 66.2 µM
not listed: [7]
inactive: all other assays above

C=CCC1=C(C)C(OC(=O)C2C(C=C(C)C)C2(C)C)CC1=O (stereo unspecified)
inactive: [1] | [2] | [3] | [4] | [5] | [6] | [8]
active: [1] 67.2 µM [middle of 5 runs] | [2] 54.7 µM | [5] 107 µM | [10] 74.8 µM [middle of 6 runs] | [9] 43.8 µM [middle of 6 runs]

COc1ccc(C(c2ccc(OC)cc2)C(Cl)(Cl)Cl)cc1
inactive: [1] | [2] | [3] | [4] | [5] | [6] | [8] | [10] | [9]
active: [2] 21.6 µM | [9] 65.1 µM and 15.6 µM and 11.9 µM

CCOC(=O)C(Cl)Cc1cc(-n2nc(C)n(C(F)F)c2=O)c(F)cc1Cl (stereo unspecified)
inactive: all assays above

CCCCNC(=O)OCC#CI
inactive: [1] | [2] | [3] | [4] | [5] | [6] | [8] | [10] | [9]
active: [1] 51.8 µM | [2] 160 µM | [4] 33 µM | [10] 25.6 µM | [9] 35.9 µM

CCON=C(CC)C1=C(O)CC(c2c(C)cc(C)cc2C)CC1=O (stereo unspecified)
inactive: all assays above

COc1nc(C)nc(NC(=O)NS(=O)(=O)c2ccccc2CCC(F)(F)F)n1
inactive: all assays above
